Source: PubChem BioAssay (National Center for Advancing Translational Sciences (NCATS))
In the library only some 21% were active in any assay of this set; here they are far more common.
NS1 inh: blocks influenza NS1 protein function; Potency, µM (series often up to 46.1 µM); actives 0.4% (n = 270,000); calls by dose curve; further: actives are rising curves; nearly all actives have a fitted effect of over 50% in size
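Compounds were scored for reversing the slow growth caused by influenza A NS1 in S. cerevisiae, measured by optical density at 600 nm. Assay medium contained 2% galactose at pH 6.0; NS1-free yeast of the same strain were the positive control.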
Pf growth 96h: P. falciparum growth inhibition at 96 hour, primary screen for plastid delayed-death inhibitors; P. falciparum luciferase reporter growth, 96 h; Potency, µM (top dose mostly 28.7 µM), hits mostly inhibitors; actives 6.9% (n = 320,000)
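Cell-based qHTS: luciferase-tagged P. falciparum in erythrocytes (2% hematocrit, 0.05% parasitemia final) incubated with compounds for 96 hours, 37 C, 5% CO2; luciferase detection reagent then added and luminescence measured.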
Sm TGR inh: S. mansoni TGR enzyme inhibition. Q962Y6. actives 3% (n = 360,000). purified TGR, DTNB reduction, TNB absorbance 405 nm. AID 485364. Potency, µM (highest dose often 114 µM), most hits filed as inhibitors; further: nearly all actives have a fitted effect of over 60% in size
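Kinetic colorimetric format: TGR-catalysed, NADPH-driven DTNB reduction monitored via TNB absorbance. Enzyme dispensed at 20 nM; compound exposure 15 min at room temperature before reaction start.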
Pf growth 48h: P. falciparum growth inhibition at 48 hours (one generation). Potency, µM (top dose mostly 28.7 µM), usual class: inhibitors. actives 5.9% (n = 310,000). P. falciparum luciferase growth in erythrocytes, 48 h. AID 504832
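Compounds are pin-transferred into medium, infected erythrocytes (2% hematocrit, 0.1% parasitemia final) are added, and plates sit one parasite generation at 37 C in 5% CO2. Detection reagent is then added and luminescence measured.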
Shiga inhibitor: Shiga toxin inhibition; inhibition, % at 38.7 µM; Vero cells, Shiga toxin protein synthesis inhibition reporter; actives 9.2% (n = 290,000); in the data active means inhibition mostly above about 28%, no sharp cut-off; inactive means mostly below about 43%
CHX counter: counter-screen for Shiga toxin inhibitors: cycloheximide protein synthesis inhibition; cell reporter, cycloheximide protein synthesis inhibition counterscreen; max response, %; actives 12% (n = 300,000); AID 2314; in the data active means max response mostly above about 13%, no sharp cut-off; inactive means mostly below about 14%; further: read at 38.3 µM for the half of the compounds with a filed dose
A number is an active result. Unless noted, the call rests on the fitted dose curve; in most records, active means well fitted curve in the direction sought with a large enough effect; inconclusive means small, poorly fitted or top-dose-only effect, or another doubt; inactive means no such curve, though single readings can be large; an effect the other way counts as inactive or inconclusive.

Screening O=C(Nc1ccccc1C(=O)Nc1ccccc1C(=O)NCc1ccco1)c1ccco1 returned NS1 inh inactive, Sm TGR inh inconclusive, Pf growth 48h 8.3µM, Shiga inhibitor inactive and CHX counter inactive.
`Cc1ncsc1C(=O)N1N=C2/C(=C/c3ccc(N4CCOCC4)cc3)CCCC2C1c1ccc(N2CCOCC2)cc1` (configuration not stated) gave NS1 inh inactive, Pf growth 96h 5.2µM, Sm TGR inh inactive, Pf growth 48h inconclusive, Shiga inhibitor inactive and CHX counter inactive.
`COc1ccc(-c2oc3ncn4nc(COc5cccc(C)c5C)nc4c3c2-c2ccc(OC)cc2)cc1` gave Sm TGR inh inactive.
Screening COc1cc2c(cc1OC)C(c1ccccc1)=NCC2 returned NS1 inh inactive, Pf growth 96h inconclusive, Sm TGR inh inactive, Pf growth 48h inactive, Shiga inhibitor inactive and CHX counter inactive.
Screening CC(C)Nc1nc(NC(C)C)nc(N(C)C(N)=O)n1 returned NS1 inh inactive, Pf growth 96h 11.7µM, Sm TGR inh inactive, Pf growth 48h inactive, Shiga inhibitor inactive and CHX counter inactive.
`Cc1ccc(NC(=O)C[n+]2ccccc2)cc1C` gave NS1 inh inactive, Pf growth 96h 9.3µM, Sm TGR inh inactive, Pf growth 48h inactive, Shiga inhibitor inactive and CHX counter inactive.
Screening O=C(c1cccc2ccccc12)N1CCN(c2ccc([N+](=O)[O-])c(NCc3ccco3)c2)CC1 returned NS1 inh inactive, Pf growth 96h inactive, Sm TGR inh inactive, Pf growth 48h inconclusive, Shiga inhibitor inactive and CHX counter inactive.
Screening COc1ccc(Br)cc1/C=N/n1c(COc2ccccc2)n[nH]c1=S returned NS1 inh inactive, Pf growth 96h inactive, Sm TGR inh inactive, Shiga inhibitor inactive and CHX counter inactive.
`Oc1ccccc1/C=N/N1CCCCC1` gave Pf growth 96h inactive, Sm TGR inh inactive, Pf growth 48h inactive, Shiga inhibitor 84.9 and CHX counter 39.5.
Screening CN(Cc1ccccc1Cl)C(=O)CCNC(=O)c1ccco1 returned Pf growth 96h inactive, Sm TGR inh inactive and Pf growth 48h inconclusive.
For COc1ccc(-n2ccn(CC(=O)Nc3ccc(OC)cc3OC)c(=O)c2=O)cc1 the results were NS1 inh inactive, Pf growth 96h inconclusive, Sm TGR inh inactive, Pf growth 48h inactive, Shiga inhibitor inactive and CHX counter inactive.
Screening Cc1c(Cl)cnc(NC(=O)CSc2n[nH]c(N)n2)c1Cl returned Pf growth 96h inactive, Sm TGR inh inactive and Pf growth 48h inactive.
CC(C(=O)NC1C=CS(=O)(=O)C1)N1C(=O)/C(=C\c2ccccc2)SC1=S (configuration not stated) was read as NS1 inh inactive, Pf growth 96h inconclusive, Sm TGR inh inactive, Pf growth 48h inactive, Shiga inhibitor 24 and CHX counter 23.
Screening CN(C)CCN(C(=O)c1ccco1)c1nc2c(F)cc(F)cc2s1 returned Sm TGR inh inactive.
`COc1ccc(-n2c(-c3ccc(Br)cc3)c[n+]3c2CCc2ccccc2-3)cc1` gave NS1 inh inactive, Pf growth 96h 0.47µM, Sm TGR inh inactive, Pf growth 48h 1.9µM, Shiga inhibitor inactive and CHX counter 14.
Screening CC(Oc1ccccc1)C(=O)Nc1ccc(C(=O)OCc2cc(=O)n3nc(C4CC4)sc3n2)cc1 (configuration not stated) returned Sm TGR inh inactive.
`Cc1cccc(C)c1NC(=S)NC1CCCCC1` gave NS1 inh inactive, Pf growth 96h 10µM, Sm TGR inh inactive, Pf growth 48h inactive, Shiga inhibitor inactive and CHX counter inactive.
For Cc1nc2c(C(=O)NCc3ccc4c(c3)OCO4)cnn2c(C)c1Cc1ccc(F)cc1Cl the results were NS1 inh inconclusive, Pf growth 96h 13µM, Sm TGR inh inactive, Pf growth 48h inconclusive, Shiga inhibitor inactive and CHX counter inactive.
Screening CC(=O)c1ccc(N2CCN(CC(O)COC(c3ccccc3)c3ccccc3C)CC2)cc1 (configuration not stated) returned NS1 inh inactive, Pf growth 96h inconclusive, Sm TGR inh inactive, Pf growth 48h 10.4µM, Shiga inhibitor inactive and CHX counter inactive.
